By viability is commonly meant a read-out of living cells in per cent, often relative to untreated cells.

We go through 75 molecules from PubChem BioAssay AID492998 (Southern Research Specialized Biocontainment Screening …, 2010).

Hit rate of the full screen: of about 2,300 compounds, about 550 (24%) were called active. Only a sample is shown. Measured potencies and affinities stand elsewhere. Unmarked numbers belong to inactive results. No rule for the calls is given here.

The nature of this experiment: Vero E6 cell cytotoxicity, dose response, cytotoxicity control for non-replicating M. tuberculosis project, secondary assay (AID 492998).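 Also: 100% = vehicle-treated cells and 0% = background wells.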 The settings on record: series mostly up to 20 µM; viability: at the top concentration.
Consider `O=C(CC1CCCC1)OCn1nnc2ccccc2c1=O`, for which the “viability” value is 102%. With `COc1ccc(-n2c3c(cc(C(=O)NNc4ccccc4)c2=O)C(=O)CC(C)(C)C3)cc1`, the “viability” value was 102%. The value for `CCOC(=O)c1c(C)nc2c3ccccc3ccn12` was 106%; that for `CCOC(=O)Cc1ccc(NCc2ccc(Cl)cc2)cc1` was 93.4%. With `CCOC(=O)C1(O)CC(C)=NN1C(=O)c1cccc(Br)c1` (stereo not given) the figure was 104%; with `CCOC(=O)Cc1cc(=O)n2[nH]cc(-c3ccc(Cl)cc3)c2n1`, 94.1%. With `CCOc1ccc(NC(=O)CCc2ccc(C)o2)cc1` the figure was 111%; with `CC(C)(C)NC(=O)C(=O)NNC(=O)COc1ccc(Br)cc1`, 95.2%.

As for `O=C(COC(=O)c1cccc(C(F)(F)F)c1)NCc1ccccc1`, the “viability” value was 98.9%. `CCOC(=O)COc1ccc2c(c1)c(C(=O)OCC)c(C)n2CC`: the “viability” value was 95.5%. Consider `CCCCN1CCC(O)(c2ccccc2)C(C(=O)c2ccccc2)C1` (stereo not given), for which the “viability” value is 79.3%.

Turning to `CCOc1c(OC(C)=O)ccc(/C=C2\N=C(SCC)SC2=O)c1[N+](=O)[O-]`, the “viability” value is 101%. With `O=Cc1ccc(OC2OCCOC2Oc2ccc(C=O)cc2)cc1` (stereo not given) the figure was 108%; with `Cc1cc2nc(CSc3ccc(Cl)cc3)cc(=O)n2[nH]1`, 99%; with `CS(=O)(=O)Cc1nc2ccccc2oc1=O`, 79.7%.

With `COc1cccc2cc(-c3nc4ccccc4o3)c(=O)oc12`, the “viability” value is 92.9%.

As to `O=C(CCN1CCN(C/C=C/c2ccccc2)CC1)Nc1ccc(Cl)cc1`, the “viability” value is 87.6%. With `Cc1ccc(-c2nnc(COC(=O)c3cccs3)o2)cc1` the figure was 102%; with `CCOC(=O)C(=NCCOC)NNc1cc(Cl)ccc1Cl`, 106%.

Regarding `Cc1cccc(OCC(O)Cn2c(=N)n(Cc3ccccc3)c3ccccc32)c1` (stereo not given), the “viability” value is 75%. The value for `OC(COc1ccccc1Cl)CN1CCN(CC(O)COc2ccccc2Cl)CC1` (stereo not given) was 85.3%. Turning to `OC(COc1ccc2ccccc2c1Br)Cn1ccnc1` (stereo not given), the “viability” value was 89.5%. In the case of `O=C(COc1ccccc1)NCCSCc1ccc(Cl)cc1`, the “viability” value was 97.8%. Regarding `CC(=O)n1cc(/C=C2/N=C(c3ccccc3)OC2=O)c2ccccc21`, the “viability” value is 98.1%. As to `COc1cc(C(=O)ON=C2C=C(C)C(=O)C(C)=C2)cc(OC)c1OC`, the “viability” value is 86.3%. The value for `CCOCC(=O)Nc1ccc(C)c(Cl)c1` was 106%; that for `Cc1cc(NC(=O)COC(=O)COc2ccc(C(=O)c3ccccc3)cc2)no1` was 95.8%; that for `O=C(O)c1ccc(NCc2ccc(Br)cc2)cc1` was 105%. The value for `CC(=O)Nc1ccc(NC(=O)[C@@H]2CCCC[C@@H]2C(=O)O)cc1` was 100%. For `O=C(COc1ccc2ccccc2c1)N1CCCC1`, the “viability” value was 89%. With `Nc1c(Cl)cc(Cl)cc1C(=O)OCC(=O)N1CCCC1` the figure was 78.2%; with `CCOC(=O)c1ccc(-c2ccc(C(=O)Nc3cccnc3)o2)cc1`, 88.4%. `CCOC(=O)C1CCCN(Cc2ccc(OCc3ccccc3)cc2)C1` (stereo not given): the “viability” value was 96.5%.

For the molecule `CCC(C)NCCOc1ccc(C(C)(C)c2ccccc2)cc1` (stereo not given), the “viability” value is 79.9%. The value for `CN=C1S/C(=C\c2ccc(OCC(=O)OC)c(OC)c2)C(=O)N1C` was 82%; that for `CC(C)CSc1nnc2c3ccccc3n(C)c2n1` was 85.3%.

Regarding `CC(C)[C@@H]1CC[C@@H](C)C[C@H]1OC(=O)C[n+]1cc(-c2ccc(Cl)cc2)n2c1CCCCC2`, the “viability” value is 100%. The value for `COc1ccc(NC(=O)c2cc3ccccc3o2)cc1` was 90.1%.

With `CCCn1nnnc1NCc1ccc(C(C)C)cc1`, the “viability” value is 97.6%. The value for `CCc1nonc1NC(=O)COc1ccc(Cl)c(C)c1` was 101%; that for `O=C1/C(=C/c2ccccn2)COc2ccccc21` was 78.1%; that for `Cn1nnc(NC(=O)COc2ccc(C3CCCCC3)cc2)n1` was 110%. With `O=C(NCc1ccc(F)cc1)c1cnccn1` the figure was 98.9%. The value for `O=C(Oc1ccccc1)c1ccc(COC(=O)c2cnccn2)cc1` was 94.8%; that for `COc1c[nH]n(C2CCCCC2)c(=O)c1=O` was 93.4%; that for `CCCN(Cc1nnc(-c2ccccc2Cl)o1)C(=O)c1cc([N+](=O)[O-])cc([N+](=O)[O-])c1` was 82.5%. Take `Cc1ccc(NC(=O)COc2ccc3c(c2)CCC3)nc1`: the “viability” value was 108%. Regarding `COc1ccc(CNC(=O)c2cc3cccc(O)c3oc2=N)cc1`, the “viability” value was 92.5%. With `CCc1ccc(N2NC(=O)/C(=C/C=C/c3ccco3)C2=O)cc1` the figure was 95.8%; with `O=C(COc1cccc2ccccc12)Nc1nc2ccccc2[nH]1`, 87.5%; with `CC1Cc2cc(/C=C3/SC(=S)NC3=O)ccc2O1` (stereo not given), 84.9%. As to `Cc1cccc2cc(C#N)c(NCCCn3ccnc3)nc12`, the “viability” value was 86.1%. The value for `c1ccc(-c2nc(NCCCn3ccnc3)c3ccccc3n2)cc1` was 82.4%; that for `O=C(COC(=O)CCc1c[nH]c2ccccc12)Nc1cc([N+](=O)[O-])ccc1Cl` was 79%. With `Cc1nnc(N/N=C/c2cccc(OCc3ccc(Cl)c(Cl)c3)c2)n1N` the figure was 83.2%. On to `CCCCCCC1CC(C)(C(=O)CNc2nncs2)OC1=O` (stereo not given), for which the “viability” value was 99.8%. With `CCCn1nnc(NC(=O)COc2ccc(CC)cc2)n1` the figure was 100%; with `CNC(=O)c1[nH]cnc1C(=O)Nc1ccc(Cl)cc1`, 103%. The value for `Cc1nc(C(=O)Nc2ccccc2)sc1C(=O)Nc1ccccc1` was 90.4%; that for `Nc1nnc(Sc2ncccc2[N+](=O)[O-])s1` was 112%; that for `CC(C)OC(=O)C(C)Oc1ccc(C(=O)NCCc2ccccc2)cc1` (stereo not given) was 96.7%. Consider `CC(=O)c1cc2c(ccc3ccccc32)oc1=O`, for which the “viability” value is 107%.

Take `Cn1cccc1/C=C1/C(=O)NC(=S)N(Cc2ccc(F)cc2)C1=O`: the “viability” value was 78.3%. With `Cc1ccc(/C=C2/C(=O)NC(=O)N(CCc3ccc(F)cc3)C2=O)s1` the figure was 94.2%. With `O=C1CC(N2CCSCC2)C(=O)N1CCc1ccccc1` (stereo not given) the figure was 108%. With `CCCCSc1nnc(-c2cc(Br)ccc2N)c(=O)[nH]1` the figure was 98.3%; with `O=C(NCCc1cccc(Cl)c1)c1cc2ccccc2oc1=O`, 109%; with `Cc1ccc(-c2ccc(/C=N/NC(=O)CN3CCCC3)o2)cc1Cl`, 91.8%. `O=C(N/N=C/c1ccccn1)c1cc([N+](=O)[O-])cc([N+](=O)[O-])c1`: the “viability” value was 107%. The value for `COc1ccccc1OCCNC(=O)c1cc([N+](=O)[O-])cc([N+](=O)[O-])c1` was 101%. With `COC(=O)C1=C(C)N(CC2CC2)C(=NCc2cccc(Cl)c2)N[C@H]1c1ccccc1` the figure was 87.9%. The value for `O=C(COc1ccc(Br)cc1)N/N=C1/SCC(=O)N1Cc1ccccc1` was 73.1%.

Regarding `CC(=O)c1c(O)cc(=O)n(-c2ccccc2)c1-c1ccc(C)cc1`, the “viability” value was 93%.

As for `CN(C)CCC(=O)N1c2ccccc2Sc2ccc(Cl)cc21`, the “viability” value was 99.6%. Turning to `CCOC(=O)c1ccc(NC(=O)NS(=O)(=O)c2ccc(C)cc2)cc1`, the “viability” value is 99.6%.
